This note sets out measurements from PubChem BioAssay AID743286 (National Center for Advancing Translational Sciences (NCATS), 2014).

The structures appear in SMILES notation. Among all 1,100 compounds or so, about 340 (31%) were called active. Roughly 40% stayed inconclusive and do not appear here. Calls follow the shape of the dose curve; as a rule, active = well fitted inhibition curve with a large enough effect; inconclusive = small, poorly fitted or top-dose-only effect; inactive = flat fitted curve, though single readings scatter. Only a sample is shown. Entries that show only a call come without a potency.
Potency is read from the fitted curve at half-maximal effect.

The target in the assay is Phosphatidylinositol 5-phosphate 4-kinase type-2 alpha (Homo sapiens) (UniProt P48426). Nature of the assay: qHTS for Inhibitors of PI5P4K: Confirmation in Primary Assay. Also: nearly all actives have a fitted effect of over 65% in size. The note with it: PI5P4Kalpha enzyme, ADP-Glo luminescence, 60 min; series mostly up to 76.9 µM. An outline of the steps: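 PI5P4Kα with lipid substrate in 0.038 M HEPES pH 7.4, 0.28 mM EGTA, 0.1% CHAPS, 5% DMSO; compounds pinned in, reaction started with 5 microM ATP, 60 min at room temperature. ADP formed read by ADP-Glo luminescence.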
Chain of Phosphatidylinositol 5-phosphate 4-kinase type-2 alpha (Homo sapiens) (P48426 whole entry, looked up): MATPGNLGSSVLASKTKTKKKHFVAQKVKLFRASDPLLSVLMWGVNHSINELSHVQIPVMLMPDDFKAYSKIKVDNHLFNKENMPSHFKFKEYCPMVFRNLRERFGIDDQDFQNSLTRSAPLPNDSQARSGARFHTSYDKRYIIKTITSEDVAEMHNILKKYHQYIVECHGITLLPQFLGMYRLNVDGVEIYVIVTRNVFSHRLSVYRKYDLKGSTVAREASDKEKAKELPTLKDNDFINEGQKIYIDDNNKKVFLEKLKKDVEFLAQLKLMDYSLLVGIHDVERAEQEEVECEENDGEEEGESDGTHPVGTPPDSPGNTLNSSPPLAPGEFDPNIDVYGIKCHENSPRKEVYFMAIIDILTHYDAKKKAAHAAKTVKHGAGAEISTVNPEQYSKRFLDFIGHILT
With `O=C1NN=C2CCCCCC12` (stereo not drawn), the Potency entry was “inactive”. For `O=c1c2c3c(sc2[nH]c(=S)n1Cc1ccco1)CCC3` the value was 7.08 µM (active). The value for `CCCCC(=O)N(Cc1ccc2c(c1)OCO2)Cc1nc2ccccc2c(=O)[nH]1` was “inactive”. Regarding `O=C(Nc1cccc(S(=O)(=O)NC2=NCCC2)c1)c1cc(-c2ccco2)nc2ccccc12`, the Potency is 2.51 µM (active). For the molecule `Cc1csc(=O)n1CCC(=O)OCC(=O)Nc1ccc(N2CCOCC2)cc1`, the Potency entry is “inactive”.

Take `COc1ccc(OC)c(NC(=O)CN(Cc2ccc(F)cc2)C2CCCCC2)c1`: the Potency entry was “inactive”. For `Cc1ccc2c(c1)N(CC(=O)N1CCCCCC1)C(=O)C(C)O2` (stereo not drawn) the value was “inactive”; for `Cc1oc(-c2ccc(Cl)cc2)cc1C(=O)N1CCC1(C)C(=O)O` (stereo not drawn), “inactive”. For the molecule `CCCn1c(SCC(=O)N2c3ccccc3Sc3ccccc32)nc2c1c(=O)n(C)c(=O)n2C`, the Potency entry is “inactive”.

In the case of `COc1ccc(S(=O)(=O)N(C(=O)c2ccco2)c2cc3sc(=O)oc3c3ccccc23)cc1`, the Potency entry is “inactive”. `O=C1NC(c2cc(Cl)cc([N+](=O)[O-])c2O)Nc2ccccc21` (stereo not drawn): the Potency was 8.91 µM (active). For `COc1ccc(-c2nnn(CC(=O)N(CC(=O)NC3CCCC3)c3ccccc3)n2)cc1OC` the value was “inactive”; for `COc1ccc2c([N+](=O)[O-])c(Cl)[nH]c2c1`, 10 µM (active).

Consider `c1coc(-c2ccc3nncn3c2)c1`, for which the Potency is 15.8 µM (active). For the molecule `O=C(CCS(=O)(=O)c1ccc(Br)cc1)NCc1ccc(F)cc1`, the Potency entry is “inactive”. The value for `N#Cc1ccc(COC(=O)CC(NC(N)=O)c2ccc(Cl)cc2)cc1` (stereo not drawn) was “inactive”. The value for `COc1ccc(S(=O)(=O)/N=C2\C=C(NS(=O)(=O)c3ccccc3)C(=O)c3ccccc32)cc1` was 31.6 µM (active); that for `COc1cc(NC2=Nc3cccc4cccc2c34)cc(OC)c1OC` was “inactive”. The value for `O=S1(=O)CC(N2CCSCC2)CN1Cc1cn(Cc2ccc(F)cc2)nn1` (stereo not drawn) was “inactive”. In the case of `COc1cccc(NS(=O)(=O)c2ccc3c(c2)C2C=CCC2C(c2ccc(C(=O)O)cc2)N3)c1` (stereo not drawn), the Potency is 31.6 µM (active).

With `CCn1c(SCc2nc3sc(C(=O)O)c(C)c3c(=O)[nH]2)nc2ccccc21`, the Potency was 12.6 µM (active). As for `Cn1nnnc1Sc1ncnc2scc(-c3ccccc3C(F)(F)F)c12`, the Potency is 17.8 µM (active). For `Cc1ccccc1CNC(=O)c1ccc2nc([C@@H]3O[C@H](CO)[C@H](O)[C@H](O)[C@H]3O)[nH]c2c1` the value was “inactive”; for `c1ccc2c(OCCCCN3CCOCC3)cccc2c1`, “inactive”. As for `CCOc1ccc(NC(=O)N2CCC(n3nnc4ccccc43)CC2)cc1`, the Potency result is “inactive”. The value for `CC(CNC(=O)c1ccc(Br)o1)NC(=O)c1ccc(Br)o1` (stereo not drawn) was “inactive”; that for `O=C(Cn1cc(COc2ccc(Br)cc2[N+](=O)[O-])nn1)c1ccc(O)cc1` was “inactive”. For `Cc1c(Cl)cccc1NC(=O)Cn1nnc(C(=O)NCc2cccs2)c1N` the value was “inactive”. The value for `Cc1ccc(C)c(NC(=O)c2ccc3c(c2)N(Cc2ccc(F)cc2)C(=O)CS3=O)c1` (stereo not drawn) was “inactive”; that for `N#Cc1c(SCC(=O)Nc2nc3ccccc3s2)sc2c(O)cc(=O)[nH]c12` was 6.31 µM (active); that for `CC(C)(C)c1ccc(NC(=O)C2=CC=CN3CCS(=O)(=O)N=C23)cc1` was “inactive”. In the case of `COc1ccc(C2=NCCn3nc4cc(OC)ccc4c32)cc1`, the Potency result is “inactive”. Turning to `CCCNC(=O)C1(C)CCCN(C(=O)c2cc(C)nn2C(C)(C)C)C1` (stereo not drawn), the Potency result was “inactive”. For `Cc1ccn2c(NC3CCCC3)c(-c3cccs3)nc2c1` the value was “inactive”. The value for `O=C(Nc1nnc(-c2ccc(Cl)cc2)o1)c1nc2ccccc2s1` was 14.1 µM (active); that for `COc1ccccc1Nc1ccc2c(O)cc(S(=O)(=O)O)cc2c1` was 3.16 µM (active). For `COc1ccc(C(CNC(=O)c2ccc(OCc3cscn3)cc2)N2CCCC2)cc1` (stereo not drawn) the value was “inactive”. For the molecule `Cc1cccc(C)c1NC(=O)C(c1ccc(C(F)(F)F)cc1)n1c(=O)c(-c2ccco2)nc2ccccc21` (stereo not drawn), the Potency entry is “inactive”. For `CCOc1ccc(C(Nc2cccnc2)c2cc(Cl)c3cccnc3c2O)cc1` (stereo not drawn) the value was 6.31 µM (active); for `COCCNC(=O)C(c1ccc(Cl)cc1)N(Cc1ccco1)C(=O)CCC(=O)Nc1ccccn1` (stereo not drawn), “inactive”. For `O=C(O)c1ccc(Cl)c(S(=O)(=O)Nc2ccc3[nH]c(=O)[nH]c3c2)c1` the value was “inactive”. The value for `CCCN(C(=O)c1cccc(-n2cccc2)c1)c1c(N)n(Cc2ccccc2)c(=O)[nH]c1=O` was 7.08 µM (active); that for `CC1CCCC(C)N1C(=O)COC(=O)CNC(=O)c1ccccc1` (stereo not drawn) was “inactive”.

Take `CCCCC1=CC2=CC(=O)C(C)(OC(=O)C3CCCC3)C(=O)C2=CO1` (stereo not drawn): the Potency is 15.8 µM (active). The value for `COc1ccccc1CNc1nc(Nc2cccc(-c3cnco3)c2)c2sccc2n1` was “inactive”; that for `COCc1cc(N2CCCCC2)nc(-c2ccccc2)n1` was “inactive”; that for `CC1(C(=O)NS(=O)(=O)C2CC2)CCN(C(=O)c2ccccc2F)C1` (stereo not drawn) was “inactive”. For the molecule `NS(=O)(=O)c1cccc(NC(=O)CSc2nnnn2-c2ccccc2)c1`, the Potency entry was “inactive”. The value for `O=C(CSc1nncn1-c1ccccc1)Nc1ccc(N2CCOCC2)cc1` was “inactive”. Take `CCn1nc(CC(=O)Nc2nnc(CC(=O)N3CCOCC3)s2)c2ccccc2c1=O`: the Potency entry was “inactive”. For `O=c1[nH]c(N2CCOCC2)cc2ccccc12` the value was “inactive”; for `COc1ccccc1NC(=O)CSc1sc2c(O)cc(=O)[nH]c2c1C#N`, 10 µM (active); for `Cc1ccc(-c2csc(NC(=O)c3ccno3)n2)cc1`, 28.2 µM (active). Turning to `Cc1cccc(-n2c(SCC(N)=O)nc3c(c2=O)C2(CCCC2)Cc2ccccc2-3)c1`, the Potency entry was “inactive”.

With `NC(=O)c1ccsc1NC(=O)c1ccc([N+](=O)[O-])o1`, the Potency was 12.6 µM (active). For `CN(C)C(=S)NCc1ccccc1` the value was “inactive”. For `Cn1c(=O)oc2cc(S(=O)(=O)Nc3ccccc3)ccc21` the value was “inactive”; for `COc1ccc(NC(=O)c2cc(-c3ccco3)nc3ccccc23)cc1S(=O)(=O)N1CCOCC1`, 6.31 µM (active). For `Cc1ccc([N+](=O)[O-])cc1NC(=O)CCSc1ccc(Cl)cc1` the value was “inactive”; for `Cc1cc(NS(=O)(=O)c2ccc(NC(=O)COc3ccc(Br)cc3)cc2)nc(C)n1`, “inactive”. As to `O=S(=O)(Nc1ccccc1N1CCCCC1)c1ccc(Cl)s1`, the Potency entry is “inactive”.

For `O=C(O)c1cc2c(N3CCC(Cc4ccccc4)CC3)ncnc2s1`, the Potency is 3.98 µM (active). The value for `Cc1cc2nc(NC(=O)C3(C)CCN3C(=O)C(C)C)[nH]c2cc1C` (stereo not drawn) was “inactive”; that for `O=S(=O)(O)c1cc(O)c2cc(Nc3ccccc3)ccc2c1` was 2 µM (active); that for `CC(C)Sc1nc(N2CCOCC2)c2c(c1C#N)CC(C)(C)N(C)C2` was “inactive”. Consider `O=C(COc1cccc2ccccc12)Nc1ccc(Cl)cc1C(=O)O`, for which the Potency is 25.1 µM (active). With `CCc1cc(=O)oc2cc(C)c(CN3CCCCC3)c(O)c12`, the Potency result was “inactive”. For `COCCCNC(=O)c1ccc2c(=O)n(CC3CCCO3)c(=S)[nH]c2c1` (stereo not drawn) the value was “inactive”; for `O=C1Nc2ccc(C(=O)c3ccco3)cc2/C1=C/c1cc(Cl)c(O)c(Cl)c1`, 0.207 µM (active). For `CC(=O)Nc1ccc(NC(=S)Nc2ccc(Br)cc2)cc1` the value was “inactive”; for `CCO[C@@H]1OC(C(=O)NCc2ccccc2)=C[C@H](C(C)(C)C)[C@H]1CCCO`, “inactive”; for `CN(Cc1cn(-c2ccccc2)nc1-c1cc2ccccc2o1)C(=O)CCC(=O)O`, “inactive”. The value for `Cc1ccc(Nc2nc(C)c3c(n2)CC(C)CC3=O)c(C)c1` (stereo not drawn) was “inactive”; that for `Cc1ccc(Nc2nc(NCc3ccco3)c3ccccc3n2)cc1` was 35.5 µM (active).

With `COc1ccc(C(=O)NC(CCSC)C(=O)N2CCCCCC2)cc1` (stereo not drawn), the Potency entry was “inactive”. For `O=C(CSc1n[nH]c(-c2cccnc2)n1)OC1CCCCC1` the value was “inactive”; for `CC(NC(=O)c1ccnn1C)C1CCCO1` (stereo not drawn), “inactive”. For `O=S(=O)(Nc1ccc(-c2nc3cccnc3s2)cc1)c1ccc(Cl)s1`, the Potency was 14.1 µM (active). The value for `CCC(=O)Oc1ccc(C(=O)Nc2c[nH]c(=O)[nH]c2=O)cc1` was “inactive”; that for `CCCCCCNC(=O)c1cc(-c2ccco2)nc2ccccc12` was 7.08 µM (active). Consider `CCc1ccccc1N1CSC2=C(C#N)C(c3ccccc3F)CC(=O)N2C1` (stereo not drawn), for which the Potency was 14.1 µM (active). For `COc1ccc(Br)cc1C(=O)Nc1cccc(NC(=O)c2ccco2)c1` the value was “inactive”. Consider `O=C(Nc1ccccc1Cl)c1ccc2nccnc2c1`, for which the Potency entry was “inactive”. The value for `CC(=O)N1c2ccc(S(=O)(=O)NCCC(=O)N(C)C3CCCCC3)cc2CC1C` (stereo not drawn) was “inactive”; that for `O=C(c1ccc(OCCN2CCCCC2)cc1)c1c(-c2ccc(O)cc2)sc2cc(O)ccc12` was “inactive”; that for `CN(CC(=O)Nc1ccc(F)cc1)C(=O)c1cc(-c2ccco2)nc2ccccc12` was 14.1 µM (active). The value for `COc1ccc(NC(C)=O)cc1NC(=O)CSc1nc2ncccc2[nH]1` was “inactive”; that for `CN(CC(=O)Nc1cccc(F)c1)C(=O)c1cccc(-n2cccc2)c1` was 10 µM (active). For `CN1OC[C@@H]2CN3C(=O)N(c4cccc5ccccc45)c4ccccc4[C@@H]3C[C@@H]21` the value was “inactive”; for `CCCNC(=O)CSc1nnc(-c2ccco2)n1C`, “inactive”. Consider `Cc1cc(NC(=O)Nc2ccccc2[N+](=O)[O-])no1`, for which the Potency result is “inactive”.

Turning to `Cc1sc2ncnc(NC(C)C(=O)O)c2c1C` (stereo not drawn), the Potency is 3.98 µM (active). For `Cc1cc(C)c(NC(=O)OCCN2CCOCC2)c(C)c1` the value was “inactive”. For `Cc1ccc(S(=O)(=O)N2[C@@H](c3ccc(C(C)(C)C)cc3)C(C(=O)O)=CC[C@H]2c2ccc(C(C)C)cc2)cc1` the value was “inactive”. For the molecule `O=C(Cc1ccc(S(=O)(=O)N2CCOCC2)s1)Nc1nc2c(s1)CCCC2`, the Potency is 14.1 µM (active). For `COc1ccc(S(=O)(=O)N2CCCC(C(=O)Nc3cccnc3)C2)cc1Cl` (stereo not drawn) the value was “inactive”; for `CCNC(=O)COC(=O)c1cc(-c2ccco2)nc2ccccc12`, 14.1 µM (active). For `COc1cccc(CNc2nc(NC(C)C)nc3ccsc23)c1` the value was “inactive”.
